# PubChem BioAssay (Tox21)
# Records with an inconclusive call do not appear. Entries that show only a call come without a potency. Active and inactive are the calls of the source. Unless noted, calls come from the whole dose curve; as a rule, active = well fitted curve in the direction sought with a large enough effect in the repeat runs; inconclusive = weak or mixed curves; inactive = no such curve, though single readings can be large; an effect the other way counts as inactive or inconclusive.
# How the values were obtained:
# [1] = biological target: Estrogen receptor beta (Homo sapiens) (UniProt Q92731); assay: qHTS assay to identify small molecule antagonists of the estrogen receptor beta (ER-beta) signaling pathway (AID 1259378; active = well fitted inhibition curve with a large enough effect in the signal ratio in the repeat runs, not every such curve was filed as active; the % refers to the signal ratio; note: potency is the fitted concentration of half-maximal effect)
# Method in brief: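 ER-beta-UAS-bla HEK293T cells in 2% charcoal-stripped FBS medium treated with compound plus 1nM final 17-beta-estradiol for 16 hr at 37C. Beta-lactamase reporter read by FRET substrate fluorescence after 2 hours at room temperature.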
# [2] = qHTS assay to identify small molecule agonists of the androgen receptor (AR) signaling pathway in the presence of an antagonist - cell viability counter screen (AID 1259379); note: nearly all actives have a fitted effect of over 25% in size; note: potency is the fitted concentration of half-maximal effect
# Method in brief: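 Cytotoxicity is assessed by CellTiter-Fluor in MDA-kb2 cells carrying an MMTV-driven luciferase reporter. Cells receive 3.0uM nilutamide plus compounds at 15 concentrations and incubate 16 hr at 37C without CO2 before fluorescence reading.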
# [3] = biological target: Estrogen receptor (Homo sapiens) (UniProt P03372); assay: qHTS assay to identify small molecule agonists of the estrogen receptor alpha (ER-alpha) signaling pathway in the presence of an antagonist (AID 1259383; calls by dose curve; note: top concentration of the series differs between compounds; nearly all actives have a fitted effect of over 15% in size)
# Method in brief: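 Agonist-mode confirmation in the presence of the ER antagonist ICI-182,780 at 10.0nM final. Breast-derived VM7Luc4E2 reporter cells were exposed to compounds for 22hr, and ERE-driven luciferase was quantified by luminescence.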
# [4] = qHTS assay to identify small molecule agonists or antagonists of the thyroid stimulating hormone receptor (TSHR) signaling pathway - wild type cell line counter screen (AID 1259384; calls by dose curve)
# Method in brief: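 Wild-type Hek293 cells, 800/well, 18 h at 37C, then compound with Ro20-1724 for 30 min RT. cAMP by HTRF (cAMP-d2/anti-cAMP cryptate), 1 h RT, fluorescence read. 15 concentrations, triplicates.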
# [5] = biological target: Thyrotropin receptor (Homo sapiens) (UniProt P16473); assay: qHTS assay to identify small molecule antagonists of the thyroid stimulating hormone receptor (TSHR) signaling pathway (AID 1259385; calls by dose curve; note: nearly all actives have a fitted effect of over 20% in size)
# Method in brief: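 TSHR-HEK293 cells (800/well) plated 18 h, then compounds with Ro20-1724 and TSH at 1.5 ng/mL final, 30 min at room temperature. cAMP quantified by HTRF (cAMP-d2/anti-cAMP-cryptate, 1 h); 15 concentrations in triplicate.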
# [6] = qHTS assay to identify small molecule antagonists of the TGF-beta/Smad signaling pathway - cell viability counter screen (AID 1346824); note: nearly all actives have a fitted effect of over 50% in size; note: potency is the fitted concentration of half-maximal effect
# Method in brief: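 SBE-bla HEK 293T cells, incubated overnight, then compound plus 0.25 ng/mL TGF-beta1 (stock added) for 5 hr at 37 C. Viability was read in the same wells by CellTiter-Glo luminescence after 30 min at room temperature.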
# [7] = qHTS assay to identify small molecule agonists of the TGF-beta/Smad signaling pathway - cell viability counter screen (AID 1346829); note: nearly all actives have a fitted effect of over 45% in size; note: potency is the fitted concentration of half-maximal effect
# Method in brief: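 CellTiter-Glo luminescence readout; SBE-bla HEK 293T cells, overnight plating, compound 5 hr at 37 C/5% CO2, then bla substrate 2 hr RT, then CellTiter-Glo 30 min RT.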
# [8] = biological target: Thyrotropin-releasing hormone receptor (Homo sapiens) (UniProt P34981); assay: qHTS assay to identify small molecule agonists of the thyrotropin-releasing hormone receptor (TRHR) signaling pathway (AID 1346891; calls by dose curve;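 note: HEK293 cells expressing TRHR with calcium dye readout; series mostly up to about 58 µM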)
# Method in brief: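 In 1536-format, 1500 TRHR-Hek293 cells per well grew 18 h, took up calcium dye for 2 h at 37 °C, received compound, and were read kinetically; 15-point titrations, triplicates.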
# [9] = Human pregnane X receptor (PXR) small molecule agonists, qHTS cell viability counter screen (AID 1346977); note: nearly all actives have a fitted effect of over 50% in size; note: potency is the fitted concentration of half-maximal effect
# Method in brief: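 Readout is CellTiter-Fluor fluorescence from PXR-Luc HepG2 cells. Plated cells rested 5hr, then were treated with compounds for 24hr at 37C and 5% CO2, with reagent present during the last hour.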
# [10] = Caspase-3/7 induction in HepG2 cells by small molecules, qHTS assay (AID 1346978); note: nearly all actives have a fitted effect of over 15% in size; note: potency is the fitted concentration of half-maximal effect
# Method in brief: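 Wild-type HepG2 cells, 2,000/well, settled 5 hr at 37 C and 5% CO2, then compound-treated for 17 hr; caspase-3/7 activity read by luminescent Caspase-Glo 3/7 after 30 min at room temperature.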
# [11] = qHTS assay to identify small molecule antagonists of the estrogen receptor beta (ER-beta) signaling pathway - cell viability counter screen (AID 1259382); note: nearly all actives have a fitted effect of over 55% in size; note: potency is the fitted concentration of half-maximal effect
# Method in brief: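 Cytotoxicity counter screen multiplexed with the beta-lactamase antagonist assay: GripTite HEK293T ER-beta-bla cells were treated 16 hr with test chemicals in the presence of 1nM 17-beta-estradiol, and viability was measured by CellTiter-Glo.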
# [12] = qHTS assay to identify small molecule agonists of the estrogen receptor alpha (ER-alpha) signaling pathway in the presence of an antagonist - cell viability counter screen (AID 1259386);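 note: cells exposed to compounds for 22 h at 37 °C before the viability read; nearly all actives have a fitted effect of over 30% in size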; note: potency is the fitted concentration of half-maximal effect
# Method in brief: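 Cytotoxicity was measured in parallel with the ERE-luciferase agonist screen, in the same wells. The cells were VM7Luc4E2, which endogenously express ER-alpha, and treatment was with compounds plus 10.0nM ICI-182,780 for 22hr.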
# [13] = biological target: Progesterone receptor (Homo sapiens) (UniProt P06401); assay: qHTS assay to identify small molecule agonists of the progesterone receptor (PR) signaling pathway (AID 1346784; calls by dose curve; note: nearly all actives have a fitted effect of over 30% in size)
# Method in brief: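 Using charcoal-stripped serum (2%) to limit endogenous steroids, PR-UAS-bla HEK 293T cells received compounds for 16 hr at 37C after 6 hr plating; beta-lactamase FRET fluorescence was recorded following 2 hr substrate loading at room temperature.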
# [14] = biological target: Progesterone receptor (Homo sapiens) (UniProt P06401); assay: qHTS assay to identify small molecule antagonists of the progesterone receptor (PR) signaling pathway (AID 1346795; active = well fitted inhibition curve with a large enough effect in the signal ratio in the repeat runs, not every such curve was filed as active; the % refers to the signal ratio; note: potency is the fitted concentration of half-maximal effect)
# Method in brief: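 Inhibition of R5020-induced (1 nM final) beta-lactamase reporter signal in PR-UAS-bla HEK293T cells was scored by FRET fluorescence after overnight (16 hr) compound treatment.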
# [15] = qHTS assay to identify small molecule agonists of the TGF-beta/Smad signaling pathway (AID 1346859; active = well fitted activation curve with a large enough effect in the signal ratio in the repeat runs, not every such curve was filed as active; the % refers to the signal ratio; note: series mostly up to about 77 µM)
# Method in brief: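 Stable Smad binding element-beta-lactamase HEK 293T cells; 5 hr compound exposure at 37 C under 5% CO2; 2 hr room-temperature substrate step; fluorescence excited at 405 nm, collected at 460 nm and 530 nm.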
# [16] = qHTS assay to identify small molecule antagonists of the progesterone receptor (PR) signaling pathway - cell viability counter screen (AID 1346798); note: nearly all actives have a fitted effect of over 50% in size; note: potency is the fitted concentration of half-maximal effect
# Method in brief: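 ATP content as viability readout: CellTiter-Glo luminescence, 30 min room temperature, in PR-UAS-bla HEK293T cells after 16 hr compound/R5020 treatment at 37C and 5% CO2.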
# [17] = qHTS assay to identify small molecule agonists of the progesterone receptor (PR) signaling pathway - cell viability counter screen (AID 1346799; calls by dose curve; note: nearly all actives have a fitted effect of over 45% in size; note: potency is the fitted concentration of half-maximal effect)
# Method in brief: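 Cytotoxicity in PR-bla HEK293T cells: 16 h compound, 37C; CellTiter-Glo added post-FRET read; luminescence after 30 min RT.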
# [18] = biological target: Thyrotropin-releasing hormone receptor (Homo sapiens) (UniProt P34981); assay: qHTS assay to identify small molecule antagonists of the thyrotropin-releasing hormone receptor (TRHR) signaling pathway (AID 1346877; active = well fitted inhibition curve with a large enough effect in the repeat runs, not every such curve was filed as active; note: series mostly up to about 51 µM)
# Method in brief: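 Antagonism is measured as suppression of the calcium response to 1 nM TRH in TRHR-HEK293 cells that have been dye-loaded for 2 h at 37 °C after overnight plating. Each compound is tested at 15 concentrations in triplicate.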
# [19] = qHTS assay to identify small molecule agonists of the estrogen receptor beta (ER-beta) signaling pathway - cell viability counter screen (AID 1259380); note: nearly all actives have a fitted effect of over 30% in size; note: potency is the fitted concentration of half-maximal effect
# Method in brief: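 Cytotoxicity is measured in parallel with the reporter screen: after 16 hr compound exposure at 37C and a 2 hr LiveBLAzer step, CellTiter-Glo is added to the same ER-beta-UAS-bla HEK293T wells and luminescence read after 30 min.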
# [20] = biological target: Androgen receptor (Homo sapiens) (UniProt P10275); assay: qHTS assay to identify small molecule agonists of the androgen receptor (AR) signaling pathway in the presence of an antagonist (AID 1259381; calls by dose curve; note: nearly all actives have a fitted effect of over 15% in size)
# Method in brief: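 Agonist-mode confirmation screen: human MDA-kb2 cells stably expressing luciferase under an MMTV promoter bearing AR and GR response elements, co-treated with 3.0uM nilutamide (final). Luminescence measured after 16hr compound incubation.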
# Sequence of Thyrotropin-releasing hormone receptor (Homo sapiens) (P34981 whole entry, looked up): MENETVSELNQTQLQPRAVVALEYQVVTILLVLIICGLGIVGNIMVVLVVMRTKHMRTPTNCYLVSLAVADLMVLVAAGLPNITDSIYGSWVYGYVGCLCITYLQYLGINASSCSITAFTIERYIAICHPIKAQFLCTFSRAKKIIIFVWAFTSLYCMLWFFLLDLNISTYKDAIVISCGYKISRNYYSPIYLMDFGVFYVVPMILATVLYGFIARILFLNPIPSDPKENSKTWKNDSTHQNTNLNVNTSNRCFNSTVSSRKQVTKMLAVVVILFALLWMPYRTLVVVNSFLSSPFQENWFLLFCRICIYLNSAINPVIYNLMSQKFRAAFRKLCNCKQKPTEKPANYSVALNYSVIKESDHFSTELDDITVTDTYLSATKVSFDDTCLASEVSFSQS
# Sequence of Estrogen receptor (Homo sapiens) (P03372 whole entry, looked up): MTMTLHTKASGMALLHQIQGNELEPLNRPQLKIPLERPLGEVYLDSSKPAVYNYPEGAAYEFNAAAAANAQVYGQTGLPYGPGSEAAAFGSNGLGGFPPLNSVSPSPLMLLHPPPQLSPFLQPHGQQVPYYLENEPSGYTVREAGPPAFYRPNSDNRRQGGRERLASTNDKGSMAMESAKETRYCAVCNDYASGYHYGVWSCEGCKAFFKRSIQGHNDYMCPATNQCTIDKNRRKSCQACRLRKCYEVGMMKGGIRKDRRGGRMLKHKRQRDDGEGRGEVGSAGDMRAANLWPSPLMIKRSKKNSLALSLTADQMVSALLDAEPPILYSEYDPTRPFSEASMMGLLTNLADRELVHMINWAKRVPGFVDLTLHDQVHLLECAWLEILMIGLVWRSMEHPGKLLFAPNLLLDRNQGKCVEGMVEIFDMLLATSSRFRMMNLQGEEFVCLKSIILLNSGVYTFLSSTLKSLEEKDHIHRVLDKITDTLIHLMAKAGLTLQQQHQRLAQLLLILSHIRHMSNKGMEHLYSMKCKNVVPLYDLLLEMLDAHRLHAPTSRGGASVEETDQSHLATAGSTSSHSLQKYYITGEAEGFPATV
# Sequence of Thyrotropin receptor (Homo sapiens) (P16473 whole entry, looked up): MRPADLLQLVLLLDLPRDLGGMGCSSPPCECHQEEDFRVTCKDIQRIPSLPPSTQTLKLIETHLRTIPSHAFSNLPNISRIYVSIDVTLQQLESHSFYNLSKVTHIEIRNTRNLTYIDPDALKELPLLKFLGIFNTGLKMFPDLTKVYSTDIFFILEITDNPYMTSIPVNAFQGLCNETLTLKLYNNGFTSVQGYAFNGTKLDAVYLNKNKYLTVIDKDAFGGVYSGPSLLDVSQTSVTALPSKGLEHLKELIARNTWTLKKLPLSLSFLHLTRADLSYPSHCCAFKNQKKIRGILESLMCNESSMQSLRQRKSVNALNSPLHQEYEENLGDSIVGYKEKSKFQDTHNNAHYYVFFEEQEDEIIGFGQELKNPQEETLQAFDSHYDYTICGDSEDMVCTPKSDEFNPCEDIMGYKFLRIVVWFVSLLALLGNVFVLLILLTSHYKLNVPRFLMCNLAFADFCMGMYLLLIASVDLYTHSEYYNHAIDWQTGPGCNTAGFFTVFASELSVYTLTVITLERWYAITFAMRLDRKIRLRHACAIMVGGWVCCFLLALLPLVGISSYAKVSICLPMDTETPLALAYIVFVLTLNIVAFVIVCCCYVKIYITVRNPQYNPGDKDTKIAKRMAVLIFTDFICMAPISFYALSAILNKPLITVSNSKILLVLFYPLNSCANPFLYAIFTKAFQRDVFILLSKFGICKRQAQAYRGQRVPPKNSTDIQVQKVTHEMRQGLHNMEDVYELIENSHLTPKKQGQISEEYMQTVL
# Sequence of Progesterone receptor (Homo sapiens) (P06401 whole entry, looked up): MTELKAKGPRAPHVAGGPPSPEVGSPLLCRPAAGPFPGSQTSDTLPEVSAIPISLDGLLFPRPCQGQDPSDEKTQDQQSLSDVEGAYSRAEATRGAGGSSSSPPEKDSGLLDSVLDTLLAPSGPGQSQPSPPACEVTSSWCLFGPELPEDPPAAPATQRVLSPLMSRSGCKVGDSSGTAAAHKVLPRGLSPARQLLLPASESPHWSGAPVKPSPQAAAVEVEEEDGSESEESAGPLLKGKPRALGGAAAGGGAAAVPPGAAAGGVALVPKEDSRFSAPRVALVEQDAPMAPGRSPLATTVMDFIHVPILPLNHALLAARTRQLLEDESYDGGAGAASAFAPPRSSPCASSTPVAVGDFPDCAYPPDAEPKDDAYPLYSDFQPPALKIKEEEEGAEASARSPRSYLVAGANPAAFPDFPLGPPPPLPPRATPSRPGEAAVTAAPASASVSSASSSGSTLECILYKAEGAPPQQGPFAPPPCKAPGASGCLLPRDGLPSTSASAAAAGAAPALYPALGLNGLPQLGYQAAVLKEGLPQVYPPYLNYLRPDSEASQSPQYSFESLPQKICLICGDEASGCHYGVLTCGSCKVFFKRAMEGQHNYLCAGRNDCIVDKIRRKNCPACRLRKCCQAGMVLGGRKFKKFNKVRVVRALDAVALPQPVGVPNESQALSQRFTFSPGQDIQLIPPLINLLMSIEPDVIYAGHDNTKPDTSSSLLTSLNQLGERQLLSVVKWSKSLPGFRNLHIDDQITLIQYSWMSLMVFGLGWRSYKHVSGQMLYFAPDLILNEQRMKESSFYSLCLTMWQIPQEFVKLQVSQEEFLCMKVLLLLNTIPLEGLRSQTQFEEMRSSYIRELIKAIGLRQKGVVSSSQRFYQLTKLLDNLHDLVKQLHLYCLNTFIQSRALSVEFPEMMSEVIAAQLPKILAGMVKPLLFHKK
# Sequence of Androgen receptor (Homo sapiens) (P10275 whole entry, looked up): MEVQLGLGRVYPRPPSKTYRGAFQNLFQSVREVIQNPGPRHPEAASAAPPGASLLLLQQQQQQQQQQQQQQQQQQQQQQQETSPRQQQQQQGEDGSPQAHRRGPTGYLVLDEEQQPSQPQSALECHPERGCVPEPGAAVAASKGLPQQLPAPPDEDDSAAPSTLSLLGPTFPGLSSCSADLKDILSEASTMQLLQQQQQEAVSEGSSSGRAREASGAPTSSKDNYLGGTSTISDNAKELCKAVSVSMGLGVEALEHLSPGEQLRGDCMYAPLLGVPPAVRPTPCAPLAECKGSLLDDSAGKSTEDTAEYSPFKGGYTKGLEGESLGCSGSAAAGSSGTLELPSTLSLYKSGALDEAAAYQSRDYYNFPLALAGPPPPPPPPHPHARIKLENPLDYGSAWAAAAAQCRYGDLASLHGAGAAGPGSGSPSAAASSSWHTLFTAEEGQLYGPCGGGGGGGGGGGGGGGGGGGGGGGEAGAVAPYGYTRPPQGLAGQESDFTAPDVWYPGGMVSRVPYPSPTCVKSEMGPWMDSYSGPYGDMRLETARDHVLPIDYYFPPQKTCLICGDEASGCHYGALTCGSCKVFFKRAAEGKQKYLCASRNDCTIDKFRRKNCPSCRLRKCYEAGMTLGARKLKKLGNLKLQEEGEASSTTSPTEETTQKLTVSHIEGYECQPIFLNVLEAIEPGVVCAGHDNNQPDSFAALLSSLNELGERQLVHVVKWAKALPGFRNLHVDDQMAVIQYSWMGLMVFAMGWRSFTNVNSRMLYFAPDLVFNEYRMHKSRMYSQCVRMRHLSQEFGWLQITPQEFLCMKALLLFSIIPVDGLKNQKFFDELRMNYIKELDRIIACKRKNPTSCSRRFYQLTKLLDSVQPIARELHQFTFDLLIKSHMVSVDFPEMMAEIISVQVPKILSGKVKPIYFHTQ
# Sequence of Estrogen receptor beta (Homo sapiens) (Q92731 whole entry, looked up): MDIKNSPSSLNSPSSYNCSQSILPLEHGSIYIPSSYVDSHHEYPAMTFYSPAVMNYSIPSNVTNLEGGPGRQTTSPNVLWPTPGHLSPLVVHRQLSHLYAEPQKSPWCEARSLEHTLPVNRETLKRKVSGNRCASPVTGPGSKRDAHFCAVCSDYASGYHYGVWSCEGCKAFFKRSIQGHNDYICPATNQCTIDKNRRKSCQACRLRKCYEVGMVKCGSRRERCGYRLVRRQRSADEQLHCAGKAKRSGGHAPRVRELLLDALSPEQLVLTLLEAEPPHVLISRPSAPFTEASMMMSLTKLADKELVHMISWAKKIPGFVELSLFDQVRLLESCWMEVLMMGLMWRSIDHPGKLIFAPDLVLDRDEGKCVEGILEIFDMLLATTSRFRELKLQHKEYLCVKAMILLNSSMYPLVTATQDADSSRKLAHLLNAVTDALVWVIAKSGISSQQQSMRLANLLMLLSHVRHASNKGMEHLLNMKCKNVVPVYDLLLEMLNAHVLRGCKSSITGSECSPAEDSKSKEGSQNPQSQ
Compound,Potency [1],Potency [2],Potency [3],outcome [4],Potency [5],Potency [6],Potency [7],Potency [8],Potency [9],Potency [10],Potency [11],Potency [12],Potency [13],Potency [14],outcome [15],Potency [16],Potency [17],Potency [18],Potency [19],Potency [20]
CS(=O)(=O)c1ccc(C(=O)C2C(=O)CCCC2=O)c([N+](=O)[O-])c1,inactive,inactive,inactive,inactive,inactive,inactive,inactive,inactive,inactive,inactive,–,–,–,–,–,–,–,–,–,–
CCCN(CC)CC1COC2(CCC(C(C)(C)C)CC2)O1 (stereo not drawn),inactive,inactive,inactive,inactive,inactive,inactive,inactive,–,inactive,–,inactive,inactive,inactive,inactive,inactive,–,–,–,–,–
Nc1ccc(Cl)cc1C(=O)c1ccccc1,30.6 µM (active),–,inactive,inactive,inactive,–,inactive,–,–,inactive,–,–,–,17.2 µM (active),inactive,inactive,inactive,–,–,–
CCCCCCCCCCCCCCC(Br)C(=O)O (stereo not drawn),inactive,inactive,inactive,–,–,inactive,inactive,inactive,inactive,inactive,–,inactive,inactive,inactive,inactive,inactive,–,inactive,–,–
NC(=O)CCl,–,inactive,inactive,inactive,inactive,inactive,inactive,inactive,inactive,inactive,inactive,–,–,–,inactive,–,inactive,inactive,inactive,inactive
ClC1=C(Cl)[C@]2(Cl)[C@@H]3[C@@H](Cl)[C@@H](Cl)C[C@@H]3[C@@]1(Cl)C2(Cl)Cl,–,inactive,inactive,–,–,inactive,inactive,inactive,inactive,inactive,inactive,inactive,inactive,inactive,inactive,–,–,inactive,inactive,inactive
CCc1cc(C)cc(CC)c1-c1c(OC(=O)C(C)(C)C)n2n(c1=O)CCOCC2,inactive,–,inactive,inactive,inactive,inactive,inactive,inactive,–,inactive,–,34.4 µM (active),–,inactive,inactive,–,inactive,inactive,inactive,–
CC(C)C(=O)Cl,–,inactive,–,inactive,inactive,inactive,inactive,inactive,inactive,inactive,inactive,inactive,inactive,inactive,inactive,inactive,inactive,inactive,inactive,inactive
COC(=O)N(C(=O)N1CO[C@@]2(C(=O)OC)Cc3cc(Cl)ccc3C2=N1)c1ccc(OC(F)(F)F)cc1,–,inactive,inactive,–,inactive,inactive,inactive,–,inactive,inactive,–,inactive,–,–,inactive,–,–,–,inactive,inactive
N#Cc1c(-c2ccc(Cl)cc2)[nH]c(C(F)(F)F)c1Br,–,0.969 µM (active),inactive,inactive,inactive,–,inactive,inactive,0.77 µM (active),–,–,–,–,–,–,–,6.86 µM (active),inactive,24.3 µM (active),inactive
ClC1=C(Cl)[C@]2(Cl)[C@H]3[C@H]([C@H]4C=C[C@H]3C4)[C@@]1(Cl)C2(Cl)Cl,–,inactive,inactive,inactive,inactive,inactive,inactive,inactive,inactive,inactive,inactive,inactive,inactive,–,inactive,–,–,inactive,inactive,–
COc1ccc(/C(=C/C(=O)N2CCOCC2)c2ccc(Cl)cc2)cc1OC,–,inactive,–,inactive,inactive,inactive,inactive,inactive,inactive,inactive,–,inactive,inactive,–,inactive,–,inactive,inactive,68.6 µM (active),inactive
COC12CC[C@@]3(C[C@@H]1C(C)(O)C(C)(C)C)[C@H]1Cc4ccc(O)c5c4[C@@]3(CCN1CC1CC1)[C@H]2O5 (stereo partly drawn),–,60.7 µM (active),inactive,inactive,inactive,48.6 µM (active),38.6 µM (active),–,54.1 µM (active),60.7 µM (active),54.1 µM (active),60.7 µM (active),–,–,inactive,43 µM (active),38.3 µM (active),–,27.1 µM (active),–
CCSC(C)CC1CC(=O)C(/C(CC)=N/OC/C=C/Cl)=C(O)C1 (stereo not drawn),–,inactive,inactive,inactive,inactive,inactive,inactive,inactive,inactive,inactive,inactive,inactive,inactive,inactive,inactive,inactive,inactive,inactive,inactive,–
